Consider three molecules from PubChem BioAssay (EPA / NIEHS).

As usually defined, the AC50 is the concentration at which the activity in the assay is half-maximal.

Activity calls are given as the source filed them. Rule for the calls: active = hit-call score of the fitted dose curve at least 0.9, where 1 is the maximum; inactive = score below 0.9.

Read-out in test [1]: Cyclin Dependent Kinase Inhibitor 1A (CDKN1A), CDKN1A (gene 1026)
Put plainly: LTEA_HepaRG_CDKN1A: Life Technologies and Expression Analysis (LTEA) Assay for Cyclin Dependent Kinase Inhibitor 1A (CDKN1A) using HepaRG (AID 2283450). The note with it: mRNA level, 48 h; actives raise or lower the signal. The method in brief: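 HepaRG, 48 h dosing, 8-pt half-log series from 100 uM top, 0.5% DMSO vehicle, duplicates. Readout: TaqMan qRT-PCR of CDKN1A transcript, housekeeping-normalized (ACTB, GAPDH, POLR2A). Up/down curve fit relative to DMSO.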

Read-out in test [2]: Cyclin D1 (CCND1), CCND1 (gene 595)
Put plainly: LTEA_HepaRG_CCND1: Life Technologies and Expression Analysis (LTEA) Assay for Cyclin D1 (CCND1) using HepaRG (AID 2283451).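 For AC50: differentiated human HepaRG liver cells in serum-free induction medium.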 Conditions: mRNA level, 48 h; actives raise or lower the signal. The method in brief:
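qRT-PCR (Fluidigm 96.96 array) read-out of transcript level, housekeeping-normalized (ACTB/GAPDH/POLR2A). HepaRG cells, 48 h chemical exposure, 8-point half-log series from 100 uM, 0.5% DMSO vehicle; gain or loss relative to DMSO baseline.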

Read-out in test [3]: catalase (CAT), CAT (gene 847)
Briefly: LTEA_HepaRG_CAT: Life Technologies and Expression Analysis (LTEA) Assay for catalase (CAT) using HepaRG (AID 2283452). Conditions: mRNA level, 48 h; actives raise or lower the signal. The method in brief: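 Expression of CAT was quantified by TaqMan qRT-PCR with ACTB/GAPDH/POLR2A normalization after 48 h chemical exposure of HepaRG. Eight-point half-log series, top 100 uM, in 0.5% DMSO; gain or loss fitted against vehicle.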

Read-out in test [4]: flavin-containing dimethylaniline monooxygenases 3 (FMO3), FMO3 (gene 2328)
Put plainly: LTEA_HepaRG_FMO3: Life Technologies and Expression Analysis (LTEA) Assay for flavin-containing dimethylaniline monooxygenases 3 (FMO3) using HepaRG (AID 2283453).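 For AC50: differentiated human HepaRG liver cells in serum-free induction medium.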 The note with it: mRNA level, 48 h; actives raise or lower the signal. The method in brief:
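Eight-point concentration-response in serum-free HepaRG cultures (top 100 uM, 0.5% DMSO, 48 h). Read-out: FMO3 mRNA level normalized to three endogenous control genes, fitted bidirectionally versus vehicle.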

Read-out in test [5]: Cytochrome P450 (CYP1A1), CYP1A1 (gene 1543)
Briefly: LTEA_HepaRG_CYP1A1: Life Technologies and Expression Analysis (LTEA) Assay for Cytochrome P450 (CYP1A1) using HepaRG (AID 2283454). The note with it: mRNA level, 48 h; actives raise or lower the signal. The method in brief: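 qRT-PCR read-out: CYP1A1 transcript normalized to three housekeeping genes, fitted bidirectionally against 0.5% DMSO vehicle baseline. Human HepaRG cells, 48 h chemical exposure, 8-point half-log series topping at 100 uM.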

Read-out in test [6]: CFLAR gene, CFLAR (gene 8837)
Briefly: LTEA_HepaRG_CFLAR: Life Technologies and Expression Analysis (LTEA) Assay for CFLAR gene using HepaRG (AID 2283455). The note with it: mRNA level, 48 h; actives raise or lower the signal. The method in brief: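 Transcript level by qRT-PCR (normalized to ACTB, GAPDH and POLR2A) after 48 h chemical exposure of HepaRG cells, top concentration 100 uM with half-log steps, 0.5% DMSO vehicle, duplicates; fitted bidirectionally against DMSO baseline.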

Read-out in test [7]: Forkhead box O1 (FOXO1), FOXO1 (gene 2308)
Briefly: LTEA_HepaRG_FOXO1: Life Technologies and Expression Analysis (LTEA) Assay for Forkhead box O1 (FOXO1) using HepaRG (AID 2283456). The note with it: mRNA level, 48 h; actives raise or lower the signal. The method in brief:
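FOXO1 transcript quantified by qRT-PCR after 48 h chemical exposure (top 100 uM, half-log steps, 0.5% DMSO) of HepaRG cells, housekeeping-normalized (ACTB/GAPDH/POLR2A). Changes fitted in both directions relative to vehicle.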

A short description of test [8]: CEETOX_H295R_TESTO: CeeTox H295R High-throughput Steroidogenesis Assay for Testosterone (TESTO) (AID 2283457). The note with it: actives raise or lower the signal. The method in brief:
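Readout: testosterone quantified by HPLC-MS/MS (C18, ESI positive) after MTBE liquid-liquid extraction of culture medium. Cells were H295R, 48 h chemical exposure per OECD 456 with modifications. Gain or loss of signal fitted relative to DMSO.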

Read-out in test [9]: growth arrest and DNA damage 45 (GADD45A), GADD45A (gene 1647)
Put plainly: LTEA_HepaRG_GADD45A: Life Technologies and Expression Analysis (LTEA) Assay for growth arrest and DNA damage 45 (GADD45A) using HepaRG (AID 2283458). The note with it: mRNA level, 48 h; actives raise or lower the signal. The method in brief: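 HepaRG, 48 h exposure, 8 conc. (top 100 uM, half-log steps), 0.5% DMSO vehicle, duplicates. Read-out: qRT-PCR mRNA level, housekeeping-normalized (ACTB/GAPDH/POLR2A). Curves fit bidirectionally vs DMSO baseline.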

Read-out in test [10]: Forkhead box O3 (FOXO3), FOXO3 (gene 2309)
Briefly: LTEA_HepaRG_FOXO3: Life Technologies and Expression Analysis (LTEA) Assay for Forkhead box O3 (FOXO3) using HepaRG (AID 2283459). Conditions: mRNA level, 48 h; actives raise or lower the signal. The method in brief:
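FOXO3 transcript measured by qRT-PCR (normalized to ACTB, GAPDH, POLR2A) after 48 h exposure of HepaRG cells in serum-free induction medium. Duplicates, eight half-log concentrations up to 100 uM, 0.5% DMSO; gain or loss fitted against DMSO.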

Read-out in test [11]: ABC Transporter (ABCB1), ABCB1 (gene 5243)
Briefly: LTEA_HepaRG_ABCB1: Life Technologies and Expression Analysis (LTEA) Assay for ABC Transporter (ABCB1) using HepaRG (AID 2283460). Conditions: mRNA level, 48 h; actives raise or lower the signal. The method in brief:
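ABCB1 transcript level measured by TaqMan qRT-PCR against three housekeeping genes after 48 h chemical exposure of differentiated HepaRG cells. Top concentration 100 uM, half-log steps, eight points, 0.5% DMSO vehicle; bidirectional fit relative to DMSO.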

Read-out in test [12]: ABC Transporter (ABCB11), ABCB11 (gene 8647)
Briefly: LTEA_HepaRG_ABCB11: Life Technologies and Expression Analysis (LTEA) Assay for ABC Transporter (ABCB11) using HepaRG (AID 2283463). The note with it: mRNA level, 48 h; actives raise or lower the signal. The method in brief: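 ABCB11 transcript levels quantified by TaqMan qRT-PCR against three housekeeping genes after 48 h chemical exposure of HepaRG cultures. Concentrations up to 100 uM in half-log steps, 0.5% DMSO vehicle; both induction and suppression scored.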

Read-out in test [13]: ABC Transporter (ABCC2), ABCC2 (gene 1244)
Put plainly: LTEA_HepaRG_ABCC2: Life Technologies and Expression Analysis (LTEA) Assay for ABC Transporter (ABCC2) using HepaRG (AID 2283464). Conditions: mRNA level, 48 h; actives raise or lower the signal. The method in brief:
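qRT-PCR (TaqMan, Fluidigm array) read-out of ABCC2 mRNA, normalized to three housekeeping genes. Differentiated HepaRG cells were treated 48 h in serum-free induction medium with 8-point half-log series from 100 uM in 0.5% DMSO; curves fitted bidirectionally relative to DMSO.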

Read-out in test [14]: Broad substrate specificity ATP-binding cassette transporter ABCG2 (Homo sapiens) (UniProt Q9UNQ0)
Put plainly: LTEA_HepaRG_ABCG2: Life Technologies and Expression Analysis (LTEA) Assay for ABC Transporter (ABCG2) using HepaRG (AID 2283465). The note with it: mRNA level, 48 h; actives raise or lower the signal. The method in brief:
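ABCG2 transcript was quantified by TaqMan qRT-PCR against three housekeeping genes in HepaRG cells. Cells were treated in duplicate for 48 h across an 8-point half-log series up to 100 uM, with 0.5% DMSO vehicle. Gain or loss versus DMSO was fit.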

Read-out in test [15]: ATP-citrate lyase (ACLY), ACLY (gene 47)
Briefly: LTEA_HepaRG_ACLY: Life Technologies and Expression Analysis (LTEA) Assay for ATP-citrate lyase (ACLY) using HepaRG (AID 2283466). Conditions: mRNA level, 48 h; actives raise or lower the signal. The method in brief:
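ACLY mRNA quantified by qRT-PCR on Fluidigm arrays against three housekeeping genes, after 48 h chemical treatment of HepaRG cells (top concentration 100 uM, half-log steps, 0.5% DMSO vehicle). Up- or down-regulation fitted relative to DMSO.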

Read-out in test [16]: Alkaline Phosphatase, Placental (ALPP) gene, ALPP (gene 250)
Briefly: LTEA_HepaRG_ALPP: Life Technologies and Expression Analysis (LTEA) Assay for Alkaline Phosphatase, Placental (ALPP) gene using HepaRG (AID 2283468).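 For AC50: differentiated human HepaRG liver cells in serum-free induction medium.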 The note with it: mRNA level, 48 h; actives raise or lower the signal. The method in brief:
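qRT-PCR readout of ALPP mRNA (Fluidigm TaqMan), normalized to ACTB/GAPDH/POLR2A, after 48 h chemical exposure of HepaRG cells; 8-point half-log series, top 100 uM, 0.5% DMSO vehicle. Bidirectional curve fit versus DMSO baseline.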

Read-out in test [17]: Bcl-2 (BAD) gene, BAD (gene 572)
Briefly: LTEA_HepaRG_BAD: Life Technologies and Expression Analysis (LTEA) Assay for Bcl-2 (BAD) gene using HepaRG (AID 2283469). Conditions: mRNA level, 48 h; actives raise or lower the signal. The method in brief: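 Read-out: qRT-PCR of BAD mRNA, normalized to three housekeeping genes. Human HepaRG cultures got 48 h chemical exposure in 0.5% DMSO, duplicate eight-point half-log series topping at 100 uM. Gain or loss of signal fitted versus DMSO vehicle.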

Read-out in test [18]: Peroxisomal acyl-coenzyme A oxidase 1 (ACOX1) gene, ACOX1 (gene 51)
Put plainly: LTEA_HepaRG_ACOX1: Life Technologies and Expression Analysis (LTEA) Assay for Peroxisomal acyl-coenzyme A oxidase 1 (ACOX1) gene using HepaRG (AID 2283467). The note with it: mRNA level, 48 h; actives raise or lower the signal. The method in brief: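 ACOX1 transcript levels were quantified by TaqMan qRT-PCR against three housekeeping genes after 48 h chemical exposure of differentiated human HepaRG cells. Exposure used eight half-log steps topping at 100 uM, 0.5% DMSO vehicle, in duplicate. Bidirectional curve fits were made relative to DMSO.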

Read-out in test [19]: ABC Transporter (ABCC3), ABCC3 (gene 8714)
Put plainly: LTEA_HepaRG_ABCC3: Life Technologies and Expression Analysis (LTEA) Assay for ABC Transporter (ABCC3) using HepaRG (AID 2283462). Conditions: mRNA level, 48 h; actives raise or lower the signal. The method in brief:
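qRT-PCR read-out of ABCC3 transcript, normalized to three housekeeping genes (ACTB, GAPDH, POLR2A), after 48 h chemical exposure of human HepaRG cells. Eight half-log concentrations, highest 100 uM, in 0.5% DMSO; gain or loss fitted relative to DMSO baseline.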

Sequence of Broad substrate specificity ATP-binding cassette transporter ABCG2 (Homo sapiens) (Q9UNQ0 whole entry, looked up): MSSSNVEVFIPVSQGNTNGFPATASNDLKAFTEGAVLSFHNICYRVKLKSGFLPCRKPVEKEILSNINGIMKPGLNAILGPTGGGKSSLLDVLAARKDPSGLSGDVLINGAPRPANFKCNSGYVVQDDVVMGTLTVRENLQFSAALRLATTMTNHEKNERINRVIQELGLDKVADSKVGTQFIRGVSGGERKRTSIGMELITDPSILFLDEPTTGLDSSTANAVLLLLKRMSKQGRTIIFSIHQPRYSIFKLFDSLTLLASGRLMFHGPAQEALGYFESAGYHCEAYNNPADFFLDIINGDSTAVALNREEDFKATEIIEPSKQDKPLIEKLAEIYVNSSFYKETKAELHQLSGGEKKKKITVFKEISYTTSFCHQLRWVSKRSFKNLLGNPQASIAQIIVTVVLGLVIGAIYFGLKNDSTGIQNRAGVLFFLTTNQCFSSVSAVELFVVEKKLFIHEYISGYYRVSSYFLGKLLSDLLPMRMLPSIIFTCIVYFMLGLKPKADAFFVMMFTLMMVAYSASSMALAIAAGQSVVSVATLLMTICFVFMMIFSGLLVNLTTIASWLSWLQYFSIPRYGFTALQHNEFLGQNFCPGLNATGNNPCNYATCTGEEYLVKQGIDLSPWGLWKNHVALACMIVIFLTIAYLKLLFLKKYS

As for `NC(=O)c1nc(-c2cccc(-c3cc(F)ccc3OCC(F)(F)C(F)(F)F)c2)n[nH]1`, the outcome in [1], in test [2], in test [4], in [6], in [7] and in [8] was inactive. Moreover, the call in test [9], in test [11], in test [12], in test [15] and in test [17] was inactive. The half-maximal activity concentration (AC50) was 50 µM (active) in test [3]; 20.1 µM (active) in [5]; 50 µM (active) in test [10]; 89.8 µM (active) in test [13]; 15.8 µM (active) in [14]; 3.42 µM (active) in test [16].
On to `OC12N=C(c3ccccc3)SC1Cc1cc(Cl)ccc12` (stereo unspecified), for which the call in test [1], in test [7], in test [9], in test [13] and in test [17] was inactive. For the same molecule, the AC50 in test [2] was 9.92 µM (active); in [3] it was 16.6 µM (active); in test [4], 15.7 µM (active); in [5], 1.21 µM (active); in test [6], 5 µM (active); in [10] it was 4.85 µM (active). Also, the AC50 was 17 µM (active) in test [11]; 16.7 µM (active) in [12]; 16.7 µM (active) in test [14]; 0.377 µM (active) in [15]; 21.1 µM (active) in [18]; 35.7 µM (active) in test [16].
`CC(O)CC(C)(C)O` (stereo unspecified): the call in [1], in test [2], in [3], in test [4], in [5] and in test [6] was inactive. Also, the molecule was called inactive in test [7], in [9], in test [10], in [11], in [19] and in test [12]. Moreover, the molecule was classed as inactive in test [13], in test [14], in test [15], in [16] and in [17].
